The source of these data is ChEMBL document CHEMBL3988442, “University of Dundee, Small-Polar-MMV Screening Library” (2021).

Holding throughout (set-up): scale not given: direction of the effect not stated beside the values
The target in assay [1] is Protein translocase subunit SecA (Escherichia coli (strain K12)) (UniProt P10408). Briefly: Assay to Identify E. coli SecA ATPase Inhibitors. In kind it is functional. The note with it: 30 µM.
Assay [2] addresses T1, Ubiquitin-activating enzyme e1, putative (Leishmania donovani (strain BPK282A1)) (UniProt E9BSI1).
T1 sequence (whole entry): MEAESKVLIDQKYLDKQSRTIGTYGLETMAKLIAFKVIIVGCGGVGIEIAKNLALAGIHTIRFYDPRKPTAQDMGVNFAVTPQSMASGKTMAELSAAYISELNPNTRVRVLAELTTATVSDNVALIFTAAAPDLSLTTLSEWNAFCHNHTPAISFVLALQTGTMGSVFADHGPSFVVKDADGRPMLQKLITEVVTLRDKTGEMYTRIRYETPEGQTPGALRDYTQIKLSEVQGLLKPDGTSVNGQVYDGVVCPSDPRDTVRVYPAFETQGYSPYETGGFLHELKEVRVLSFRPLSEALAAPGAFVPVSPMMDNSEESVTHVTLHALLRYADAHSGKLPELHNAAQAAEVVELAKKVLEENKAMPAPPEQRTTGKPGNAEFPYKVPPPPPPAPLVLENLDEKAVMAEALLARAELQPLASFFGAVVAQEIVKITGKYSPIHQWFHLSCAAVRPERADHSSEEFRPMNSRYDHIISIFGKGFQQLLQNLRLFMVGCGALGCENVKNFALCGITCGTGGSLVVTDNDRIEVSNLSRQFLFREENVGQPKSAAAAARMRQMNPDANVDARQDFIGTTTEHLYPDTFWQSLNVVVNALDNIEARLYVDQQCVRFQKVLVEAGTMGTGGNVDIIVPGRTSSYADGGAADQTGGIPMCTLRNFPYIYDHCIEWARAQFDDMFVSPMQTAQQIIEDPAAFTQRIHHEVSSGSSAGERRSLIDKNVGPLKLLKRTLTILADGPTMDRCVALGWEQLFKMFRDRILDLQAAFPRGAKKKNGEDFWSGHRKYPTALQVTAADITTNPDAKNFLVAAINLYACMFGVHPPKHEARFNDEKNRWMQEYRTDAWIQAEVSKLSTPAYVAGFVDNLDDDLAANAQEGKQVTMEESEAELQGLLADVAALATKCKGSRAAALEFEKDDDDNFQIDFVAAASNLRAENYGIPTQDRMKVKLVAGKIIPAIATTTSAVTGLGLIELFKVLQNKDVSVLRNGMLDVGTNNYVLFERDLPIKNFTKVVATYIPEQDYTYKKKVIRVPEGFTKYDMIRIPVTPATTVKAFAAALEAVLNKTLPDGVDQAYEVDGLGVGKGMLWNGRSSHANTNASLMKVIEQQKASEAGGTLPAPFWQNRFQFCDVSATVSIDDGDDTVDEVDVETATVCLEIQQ
Briefly: Leishmania donovani Ubiquitin Activating Enzyme (LdE1). The settings on record: 30 µM. In kind it is functional.

Assay [3] has as its target T2, Aspartate--tRNA(Asp/Asn) ligase (Mycobacterium tuberculosis (strain ATCC 25618 / H37Rv)) (UniProt P9WFW3). Note: in the data most compounds retested in dose-response had high values.
T2 sequence (whole entry): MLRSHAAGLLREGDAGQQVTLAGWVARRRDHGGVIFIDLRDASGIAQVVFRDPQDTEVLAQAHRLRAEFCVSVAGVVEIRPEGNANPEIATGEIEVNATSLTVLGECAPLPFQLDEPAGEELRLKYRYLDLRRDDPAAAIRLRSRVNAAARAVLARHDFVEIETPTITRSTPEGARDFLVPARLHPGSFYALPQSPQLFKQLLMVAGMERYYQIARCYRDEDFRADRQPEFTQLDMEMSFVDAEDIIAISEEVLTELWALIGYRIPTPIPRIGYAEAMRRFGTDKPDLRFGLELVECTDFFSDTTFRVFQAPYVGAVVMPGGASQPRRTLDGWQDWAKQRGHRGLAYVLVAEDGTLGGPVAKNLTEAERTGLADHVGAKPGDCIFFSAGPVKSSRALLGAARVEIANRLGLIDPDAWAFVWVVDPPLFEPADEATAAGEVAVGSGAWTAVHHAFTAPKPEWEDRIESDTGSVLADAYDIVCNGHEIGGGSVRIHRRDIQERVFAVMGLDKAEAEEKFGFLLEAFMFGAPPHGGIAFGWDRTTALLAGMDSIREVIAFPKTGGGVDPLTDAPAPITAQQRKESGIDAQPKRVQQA
Description: Assay for Asp RNA synthetase-1 from Mycobacterium tuberculosis. Format: functional. The settings on record: 30 µM.

In assay [4] the target is AMP-activated protein kinase, AMPK (Homo sapiens) (UniProt P54646+O43741+P54619+Q9UGJ0+Q9Y478+Q13131+Q9UGI9). Briefly: AMP-dependent Kinase enzyme assay. An in vitro enzyme assay that detects ADP turnover that is directly proportional to AMPK activity. This uses naive AMPK that is activated during the assay with MK-8722. In kind it is functional. The note with it: 30 µM.

Assay [5] deals with Sialic acid-binding Ig-like lectin 9 (Homo sapiens) (UniProt Q9Y336). Description: Hs-Siglec9 ALPHAscreen SOP 20170721. The note with it: 10 µM. For orientation: In Alpha technology, singlet oxygen from a donor bead excites a nearby acceptor bead.
The subject of the next assay is Trypanosoma cruzi. Description: Trypanosoma cruzi phosphomannomutase and mannose-1-phosphate guanylyltransferase assay. In kind it is functional. The note with it: 10 µM.
Assay [6] deals with T3, Arginase-2, mitochondrial (Homo sapiens) (UniProt P78540).
T3 sequence (whole entry): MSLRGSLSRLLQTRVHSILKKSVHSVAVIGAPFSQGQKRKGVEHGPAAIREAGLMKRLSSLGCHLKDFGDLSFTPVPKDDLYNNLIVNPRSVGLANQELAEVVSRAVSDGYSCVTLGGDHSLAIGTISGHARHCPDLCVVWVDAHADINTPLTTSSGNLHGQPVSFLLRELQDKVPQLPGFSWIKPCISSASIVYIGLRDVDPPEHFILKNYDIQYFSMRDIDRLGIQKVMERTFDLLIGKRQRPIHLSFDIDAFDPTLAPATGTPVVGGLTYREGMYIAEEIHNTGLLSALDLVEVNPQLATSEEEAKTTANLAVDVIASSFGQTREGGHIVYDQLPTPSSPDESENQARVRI
Description: in vitro enzyme assay to detect the production of urea directly proportional to the activity of Arginase II. Note: in the data most compounds retested in dose-response had high values. The note with it: 33.3 µM. In kind it is functional.

For assay [7], the target named is T4, Proteasome subunit beta (Trypanosoma cruzi) (UniProt O96673).
T4 sequence (whole entry): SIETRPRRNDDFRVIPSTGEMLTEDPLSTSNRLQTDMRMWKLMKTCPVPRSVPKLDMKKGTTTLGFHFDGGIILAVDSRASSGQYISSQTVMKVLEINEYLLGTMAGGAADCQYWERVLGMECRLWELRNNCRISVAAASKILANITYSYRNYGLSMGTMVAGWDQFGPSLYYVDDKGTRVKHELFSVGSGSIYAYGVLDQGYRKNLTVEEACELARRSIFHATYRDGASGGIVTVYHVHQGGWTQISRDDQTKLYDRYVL
Description: Trypanosoma cruzi proteasome chymotrypsin-like activity (TcProtChymo) assay. Note: in the data most compounds retested in dose-response had high values. Format: functional. The settings on record: 9.37 µM.

For another assay, the species on record is Homo sapiens. Description: To identify inhibition of the IFN signalling (Jak-Stat) pathway via expression of an eGFP reporter gene under the control of an IFN-stimulated response element (ISRE) containing MxA promoter. Format: functional. The note with it: 30 µM. In general terms: In a reporter assay the amount or activity of a reporter protein is the signal.

Assay [8] deals with Shiga toxin 2 (Escherichia coli O157:H7) (UniProt P09385+P09386). Briefly: E. coli 0.157:H7 Shiga Toxin SOP - stx2 screening assay. In kind it is functional. The note with it: 30 µM.
Assay [9] deals with T5, Tyrosyl-tRNA synthetase, putative (Trypanosoma cruzi (strain CL Brener)) (UniProt Q4DSP6).
T5 sequence (whole entry): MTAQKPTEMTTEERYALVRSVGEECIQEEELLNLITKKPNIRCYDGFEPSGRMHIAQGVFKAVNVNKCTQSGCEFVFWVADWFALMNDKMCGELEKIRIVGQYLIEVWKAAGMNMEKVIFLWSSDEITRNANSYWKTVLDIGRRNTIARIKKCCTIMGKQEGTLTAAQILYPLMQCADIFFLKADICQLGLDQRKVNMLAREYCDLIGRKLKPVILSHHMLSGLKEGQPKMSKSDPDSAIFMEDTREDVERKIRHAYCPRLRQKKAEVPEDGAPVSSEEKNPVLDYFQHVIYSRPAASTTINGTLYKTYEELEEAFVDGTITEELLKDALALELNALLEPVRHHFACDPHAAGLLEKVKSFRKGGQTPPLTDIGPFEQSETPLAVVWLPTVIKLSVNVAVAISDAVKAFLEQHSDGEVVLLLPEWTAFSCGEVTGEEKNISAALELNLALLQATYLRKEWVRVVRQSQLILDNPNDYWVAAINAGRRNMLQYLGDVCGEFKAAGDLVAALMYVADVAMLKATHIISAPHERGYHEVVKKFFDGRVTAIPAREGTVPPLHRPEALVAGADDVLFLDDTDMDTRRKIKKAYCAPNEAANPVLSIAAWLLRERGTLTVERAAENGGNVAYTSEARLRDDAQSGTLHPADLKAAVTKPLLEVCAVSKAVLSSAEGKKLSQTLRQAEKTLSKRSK
Briefly: Trypanosoma cruzi tyrosyl tRNA synthetase (TcYRS) _High Tyrosine SOP. Note: in the data most compounds retested in dose-response had high values. In kind it is functional. The note with it: 30 µM.

Assay [10] concerns the target T5, Tyrosyl-tRNA synthetase, putative (Trypanosoma cruzi (strain CL Brener)). Description: Trypanosoma cruzi tyrosyl tRNA synthetase (TcYRS) SOP. Format: functional. The settings on record: 30 µM.
In assay [11] the target is Chromo domain-containing protein 1 (Saccharomyces cerevisiae (strain ATCC 204508 / S288c) (Baker's yeast)) (UniProt P32657). Description: ScCHD-1 Enzyme Inhibition Assay. Note: in the data most compounds retested in dose-response had high values. Format: functional. The note with it: 30 µM.

For some assays here: Results with a measured potency or affinity are listed apart.

Chain of Protein translocase subunit SecA (Escherichia coli (strain K12)) (P10408 whole entry): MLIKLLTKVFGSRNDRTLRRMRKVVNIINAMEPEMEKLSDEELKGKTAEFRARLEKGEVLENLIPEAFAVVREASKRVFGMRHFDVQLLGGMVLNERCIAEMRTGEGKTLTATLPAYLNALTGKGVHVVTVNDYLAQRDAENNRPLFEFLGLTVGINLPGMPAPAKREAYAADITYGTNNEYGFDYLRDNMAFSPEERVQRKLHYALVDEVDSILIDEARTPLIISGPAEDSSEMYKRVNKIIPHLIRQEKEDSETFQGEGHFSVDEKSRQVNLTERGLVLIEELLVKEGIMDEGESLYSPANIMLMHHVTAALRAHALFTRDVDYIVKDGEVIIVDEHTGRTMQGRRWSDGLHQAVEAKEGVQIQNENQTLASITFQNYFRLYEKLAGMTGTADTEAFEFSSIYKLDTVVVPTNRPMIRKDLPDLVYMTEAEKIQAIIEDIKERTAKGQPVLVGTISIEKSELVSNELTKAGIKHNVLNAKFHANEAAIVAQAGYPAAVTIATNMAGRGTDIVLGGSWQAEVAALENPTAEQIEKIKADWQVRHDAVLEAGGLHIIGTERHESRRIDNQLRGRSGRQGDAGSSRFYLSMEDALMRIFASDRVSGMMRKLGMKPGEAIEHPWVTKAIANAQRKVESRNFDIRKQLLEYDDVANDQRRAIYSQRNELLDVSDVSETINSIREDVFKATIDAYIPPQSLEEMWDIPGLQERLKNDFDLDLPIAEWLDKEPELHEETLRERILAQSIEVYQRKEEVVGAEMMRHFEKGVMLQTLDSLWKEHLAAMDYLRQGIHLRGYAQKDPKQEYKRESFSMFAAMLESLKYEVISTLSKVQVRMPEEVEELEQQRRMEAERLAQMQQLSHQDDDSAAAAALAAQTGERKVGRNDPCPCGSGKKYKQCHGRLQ
Chain of Sialic acid-binding Ig-like lectin 9 (Homo sapiens) (Q9Y336 whole entry): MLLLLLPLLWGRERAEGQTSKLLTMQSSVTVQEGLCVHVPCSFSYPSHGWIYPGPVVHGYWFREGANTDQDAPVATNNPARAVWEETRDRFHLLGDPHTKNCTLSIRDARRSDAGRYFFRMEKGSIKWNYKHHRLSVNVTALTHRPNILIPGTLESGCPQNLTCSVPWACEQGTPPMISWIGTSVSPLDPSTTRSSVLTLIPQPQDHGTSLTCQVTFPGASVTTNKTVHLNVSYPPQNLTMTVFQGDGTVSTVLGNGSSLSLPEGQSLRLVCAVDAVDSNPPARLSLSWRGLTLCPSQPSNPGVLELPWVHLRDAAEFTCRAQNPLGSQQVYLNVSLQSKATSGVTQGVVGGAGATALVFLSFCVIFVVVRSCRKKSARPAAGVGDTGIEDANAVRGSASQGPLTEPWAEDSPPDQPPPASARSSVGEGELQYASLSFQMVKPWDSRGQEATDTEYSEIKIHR
Chain of Chromo domain-containing protein 1 (Saccharomyces cerevisiae (strain ATCC 204508 / S288c) (Baker's yeast)) (P32657 whole entry, the tested form may be a part): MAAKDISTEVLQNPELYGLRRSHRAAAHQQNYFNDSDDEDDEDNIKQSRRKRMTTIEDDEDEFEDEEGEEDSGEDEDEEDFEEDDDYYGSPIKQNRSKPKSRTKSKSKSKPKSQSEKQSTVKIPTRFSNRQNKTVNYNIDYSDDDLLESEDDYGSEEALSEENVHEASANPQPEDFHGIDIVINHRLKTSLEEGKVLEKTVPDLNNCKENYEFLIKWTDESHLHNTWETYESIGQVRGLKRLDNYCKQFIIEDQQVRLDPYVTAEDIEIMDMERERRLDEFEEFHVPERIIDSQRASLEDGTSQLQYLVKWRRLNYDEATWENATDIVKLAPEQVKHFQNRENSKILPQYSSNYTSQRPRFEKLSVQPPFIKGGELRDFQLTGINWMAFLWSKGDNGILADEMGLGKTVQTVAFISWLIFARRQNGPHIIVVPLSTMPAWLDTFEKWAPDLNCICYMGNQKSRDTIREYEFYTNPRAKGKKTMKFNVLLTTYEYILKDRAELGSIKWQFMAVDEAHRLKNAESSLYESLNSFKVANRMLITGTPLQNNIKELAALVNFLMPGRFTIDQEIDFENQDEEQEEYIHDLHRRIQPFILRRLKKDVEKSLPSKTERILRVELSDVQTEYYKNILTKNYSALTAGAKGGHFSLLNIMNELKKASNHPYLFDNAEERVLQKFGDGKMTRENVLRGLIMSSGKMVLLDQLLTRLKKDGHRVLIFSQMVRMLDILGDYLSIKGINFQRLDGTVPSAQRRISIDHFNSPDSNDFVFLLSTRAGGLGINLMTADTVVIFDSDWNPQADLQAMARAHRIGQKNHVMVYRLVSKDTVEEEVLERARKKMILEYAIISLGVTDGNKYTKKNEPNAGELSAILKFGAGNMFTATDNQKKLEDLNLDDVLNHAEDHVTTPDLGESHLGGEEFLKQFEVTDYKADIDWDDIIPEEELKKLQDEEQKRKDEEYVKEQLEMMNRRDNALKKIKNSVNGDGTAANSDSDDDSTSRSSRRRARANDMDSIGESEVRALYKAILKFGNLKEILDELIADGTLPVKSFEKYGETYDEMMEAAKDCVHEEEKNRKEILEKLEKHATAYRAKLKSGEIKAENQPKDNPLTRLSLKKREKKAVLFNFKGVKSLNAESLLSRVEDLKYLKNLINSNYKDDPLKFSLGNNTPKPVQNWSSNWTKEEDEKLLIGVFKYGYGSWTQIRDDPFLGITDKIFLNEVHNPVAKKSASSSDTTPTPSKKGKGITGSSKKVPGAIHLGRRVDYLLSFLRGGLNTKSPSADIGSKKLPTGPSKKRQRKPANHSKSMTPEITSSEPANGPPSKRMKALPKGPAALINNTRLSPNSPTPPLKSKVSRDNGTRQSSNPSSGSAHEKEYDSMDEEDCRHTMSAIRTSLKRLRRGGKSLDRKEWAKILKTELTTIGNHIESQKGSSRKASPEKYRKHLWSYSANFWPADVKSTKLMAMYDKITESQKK

On to `c1cnc(NC[C@@H]2CCC[C@@H]3CN(Cc4cccnc4)C[C@@H]32)nc1`, for which the Percent Effect was 0.229% in assay [1]; 10.8% in assay [2]; -0.324% in assay [3]; -2.93% in assay [4]; -7.32% in [5]; 1.56% with Trypanosoma cruzi. The Percent Effect in assay [6] is 25.4%; in assay [7] it was 15.5%; in the assay filed under Homo sapiens, 10.2%; in assay [8], -34.3%; in [9], 13.9%; in [10] it was 18.3%. For the same molecule, the Percent Effect in [11] is -3%.
As for `CCOCC(O)CN1CCN(C(=O)Cc2ccccc2C)CC1` (stereo not given), the Percent Effect is 1.46% in [1]; 13.2% in assay [2]; -3.28% in assay [3]; -1.09% in [4]; 0.779% in assay [5]; -8.65% in the assay on Trypanosoma cruzi. In addition, the Percent Effect in assay [6] was 8.43%; in assay [7], 8.69%; in the assay filed under Homo sapiens, 20%; in assay [8] it was 30.3%; in assay [9], 0.49%; in assay [10] it was 9.76%. Besides, in assay [11], the Percent Effect is -8.57%.
Turning to `CC(C)CN1CCC2(CC1)C(=O)Nc1ccc(C(=O)N(C)C)cc12`, the Percent Effect in assay [1] is -4.79%; in [2] it was 5.41%; in assay [3], -0.578%; in [4] it was -2.95%; in [5] it was -1.19%; in the assay with Trypanosoma cruzi it was -3.81%. Besides, the Percent Effect came to 0.248% in assay [6]; 8.67% in assay [7]; 7.43% in the assay listed under Homo sapiens; 5.38% in assay [8]; 4.3% in assay [9]; 8.64% in assay [10]. Moreover, the Percent Effect in assay [11] is -2.28%.
With `c1csc(CN2CC[C@H]3C[C@H](c4ccncn4)O[C@@H]3C2)c1`, the Percent Effect was 2.89% in assay [1]; 13% in assay [2]; 2.7% in assay [3]; 9.99% in assay [4]; -6.78% in [5]; -7.99% in the assay with Trypanosoma cruzi. Further, the Percent Effect in assay [6] was 5.81%; in [7], 19.7%; in the assay filed under Homo sapiens it was 13.8%; in assay [8] it was -7.55%; in [9], 2.12%; in assay [10] it was 6.41%. In addition, the Percent Effect in [11] was -8.13%.
For `CC(C)N1CCOCC2(CN(Cc3ccccn3)CCO2)C1` (stereo not given), the Percent Effect in [1] was -1.27%; in assay [2] it was 10.4%; in assay [3], 5.23%; in assay [4] it was 2.61%; in assay [5] it was -0.373%; in the assay with Trypanosoma cruzi it was -2.86%. For the same molecule, the Percent Effect in [6] was 5.81%; in assay [7], 3.65%; in the assay listed under Homo sapiens, 5.84%; in assay [8], -12.2%; in assay [9] it was 6.35%; in assay [10], 3.85%. Further, in assay [11], the Percent Effect is -3.65%.
